Measurements: PubChem BioAssay (NCI)
Compounds without any hit were thinned out: in the full panel of roughly 83,000, 20% have a hit.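 Assay: single dose, 48 h. Readout: percent growth (0 = no net growth; negative = cell death). Active: <10.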 Active and inactive are the calls of the source.

What was measured:
Experiment in all cases: NCI-60 one-dose screen, 48 h (100 = growth as untreated, 0 = no growth, -100 = all killed)
Conditions in all cases: 10 µM unless noted
HT29 colon = tested on: HT29 colon
SNB-75 CNS = tested on: SNB-75 CNS
SNB-19 CNS = tested on: SNB-19 CNS
U251 CNS = tested on: U251 CNS
PC-3 prostate = tested on: PC-3 prostate
SK-MEL-5 melanoma = tested on: SK-MEL-5 melanoma
UACC-62 melanoma = tested on: UACC-62 melanoma
LOX IMVI melanoma = tested on: LOX IMVI melanoma
SK-MEL-28 melanoma = tested on: SK-MEL-28 melanoma

Measured: growth

N#C/C(=C\c1cccc2c1OCO2)C(=O)Nc1sc2c(c1C#N)CCCC2
inactive: HT29 colon 124% | SNB-75 CNS 102% | SNB-19 CNS 95.4% | U251 CNS 96.9% | PC-3 prostate 109% | SK-MEL-5 melanoma 101% | UACC-62 melanoma 90.8% | LOX IMVI melanoma 104% | SK-MEL-28 melanoma 102%

CN(C)CCNc1ccc2ncc(C#Cc3cncc(C(=O)Nc4ccc(CN5CCN(C)CC5)c(C(F)(F)F)c4)c3)n2n1
active: HT29 colon -13% | SNB-75 CNS -93.4% | SNB-19 CNS 1.59% | PC-3 prostate 2.27% | LOX IMVI melanoma -88.6%
inactive: U251 CNS 23.8% | SK-MEL-5 melanoma 74.6% | UACC-62 melanoma 60.2% | SK-MEL-28 melanoma 75%

CSc1ccc(/C(=N/N=C(N)N)c2ccc(Cl)cc2)cc1
inactive: SNB-19 CNS 19.6% | SK-MEL-28 melanoma 48.8%
active: HT29 colon -30.1% | SNB-75 CNS 1.16% | U251 CNS -13.5% | PC-3 prostate 8.76% | SK-MEL-5 melanoma -0.967% | UACC-62 melanoma 7.53% | LOX IMVI melanoma -42.5%

CC(=C(c1ccc(OCCCN(C)C)cc1)c1ccc(OCCCN(C)C)cc1)c1ccc(Cl)cc1
inactive: HT29 colon 45.7% | SNB-75 CNS 75.8% | SNB-19 CNS 92.9% | U251 CNS 92.1% | PC-3 prostate 87.5% | SK-MEL-5 melanoma 98.5% | UACC-62 melanoma 101% | LOX IMVI melanoma 76.6% | SK-MEL-28 melanoma 99.2%

C/C(=N\NC(N)=S)c1nnn(-c2ccc([N+](=O)[O-])cc2)c1C
inactive: HT29 colon 104% | SNB-75 CNS 87.3% | SNB-19 CNS 95.6% | U251 CNS 98.1% | PC-3 prostate 90.8% | SK-MEL-5 melanoma 100% | UACC-62 melanoma 98.4% | LOX IMVI melanoma 94.9% | SK-MEL-28 melanoma 104%

Cc1ccc(-c2nc(SCC(=O)c3ccccc3)nc(Nc3ccc(S(N)(=O)=O)cc3)c2C#N)cc1
inactive: HT29 colon 92.3% | SNB-75 CNS 80% | SNB-19 CNS 77.3% | U251 CNS 47.4% | PC-3 prostate 92.6% | SK-MEL-5 melanoma 75.5% | UACC-62 melanoma 80.3% | LOX IMVI melanoma 15.4% | SK-MEL-28 melanoma 81.1%

CS(=O)(=O)c1ccc(/C(=N/N=C(N)N)c2ccc(Cl)cc2)cc1
inactive: HT29 colon 92.9% | SNB-75 CNS 72.8% | SNB-19 CNS 90.3% | U251 CNS 92.8% | PC-3 prostate 76.5% | SK-MEL-5 melanoma 92.2% | UACC-62 melanoma 80.8% | LOX IMVI melanoma 79.7% | SK-MEL-28 melanoma 95.1%

CC1=C(C)C(=O)C(Nc2ccc3c(c2)OCCO3)=C(Br)C1=O
inactive: HT29 colon 108% | SNB-75 CNS 83.7% | SNB-19 CNS 98.5% | U251 CNS 103% | SK-MEL-5 melanoma 89.1% | UACC-62 melanoma 92.1% | LOX IMVI melanoma 20.3% | SK-MEL-28 melanoma 107%

Cc1ccc2c(n1)C(=O)C(Cl)=C(Nc1cccc(C(F)(F)F)c1)C2=O
active: LOX IMVI melanoma -61.8%
inactive: HT29 colon 105% | SNB-75 CNS 109% | SNB-19 CNS 101% | U251 CNS 95.7% | PC-3 prostate 69.6% | SK-MEL-5 melanoma 96.9% | UACC-62 melanoma 97.6% | SK-MEL-28 melanoma 78.5%

CN1CCN(Cc2ccc(NC(=O)c3cncc(C#Cc4cnc5ccc(NCCO)nn45)c3)cc2C(F)(F)F)CC1
active: HT29 colon -28% | SNB-75 CNS -90.5% | SNB-19 CNS 0.946% | U251 CNS -19.6% | PC-3 prostate 3.35% | SK-MEL-5 melanoma -22.2% | UACC-62 melanoma -32.7% | LOX IMVI melanoma -87.8%

CCC(=C(c1ccc(OCCN(C)C)cc1)c1ccc(OCCN(C)C)cc1)c1ccc(Cl)cc1
inactive: SNB-75 CNS 17.7%
active: HT29 colon -38.9% | SNB-19 CNS -39.8% | U251 CNS -64.5% | PC-3 prostate -12.1% | SK-MEL-5 melanoma -95.8% | UACC-62 melanoma -73.6% | LOX IMVI melanoma -98.1% | SK-MEL-28 melanoma -83.3%

CCCN1C=C/C(=C\C(=O)n2ccc3ccccc32)c2ccccc21
inactive: HT29 colon 74.7% | SNB-75 CNS 90.8% | SNB-19 CNS 94.5% | U251 CNS 90.3% | PC-3 prostate 73.7% | SK-MEL-5 melanoma 82.1% | UACC-62 melanoma 68.9% | LOX IMVI melanoma 78.7%
